# The list shows a part of the results. Inconclusive results are not listed. The source made the active and inactive calls.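 The calls were made as follows: active = fitted half-maximal concentration for signal loss at or below twice the highest dose tested, in every separate run (actives reach about 64 µM in these data); inconclusive = runs disagree, or flat partial signal loss, or poor fit; inactive = the rest.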
# Assay: DNA binders displacing acridine orange – biochemical, fluorescence polarization, cherry-pick, artefact control for RAD52 inhibitor project, dose response (AID 652128)
# Conditions: Salmon sperm DNA/acridine orange FP displacement, DNA binding
SMILES,outcome,AC50
CCCCCCCCCCCCn1ccc(=N)cc1,inactive,
COc1ccc2c(c1O)-c1cccc3c1[C@@H](C2)N(C)CC3,inactive,
CC1=CC(=Cc2sc3ccccc3[n+]2C)C=C(C)O1,inactive,
C[N+]1(C)CCOC(O)(c2ccc(-c3ccc(C4(O)C[N+](C)(C)CCO4)cc3)cc2)C1 (stereo not given),inactive,
CCOc1cccc(=NC2CCCCC2)c2c(C)[nH]c(C)c12,,36 µM (active)

# Reference: PubChem BioAssay AID652128 (Broad Institute, 2013)
